The list is not random: actives were taken first. Their share in the collection is about 6.8%.
C diff HTS: inhibitors of Clostridium difficile growth. Clostridium difficile clinical isolate growth, OD600, 24 h; active compounds read low. growth activity, negative = inhibition, % at 16 µg/mL (by protocol). 86,000 tested, 0.25% active. AID 1259249;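 active = mean growth activity at or below -80% and every replicate also at or below -80%; inconclusive = mean at or below -80% but some replicate above -80%; inactive = mean growth activity above -80%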
Pf Dd2 inh: blocks growth of Plasmodium falciparum Dd2 parasites. P. falciparum Dd2 growth, SYBR Green, 72 h; active compounds read low. activity change, % at 10 µM. 94,000 tested, 2.3% active; in the data active = activity change below about -80%; inconclusive = no clear call, values can overlap the other calls
T cruzi growth-1: inhibitors of T. cruzi proliferation | T. cruzi beta-gal in NIH3T3, GalScreen luminescence, 90 h | inhibition, % at 8.34 µM | 77,000 tested, 5.9% active;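 active = mean inhibition above about 93%, with at least 55% of replicates each passing it, limit read from the data, passing the limit was not always enough; inconclusive = only one of those two conditions holds; inactive = neither condition holds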
T cruzi growth-2: Trypanosoma cruzi proliferation inhibition; T. cruzi beta-gal in NIH3T3, GalScreen luminescence, 90 h; inhibition, % at 8.35 µM; AID 651739; shares compounds with T cruzi growth-1; 5,600 tested, 72% active;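 active = mean replicate inhibition above about 95% and at least 55% of replicates individually reaching it, limit read from the data; inconclusive = only one of the two criteria is met; inactive = neither criterion is met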
T cruzi growth-3: Trypanosoma cruzi proliferation inhibition. 5,600 tested, 21% active. T. cruzi beta-gal in NIH3T3, GalScreen luminescence, 90 h. inhibition, % at 2.09 µM. AID 651740. shares compounds with T cruzi growth-1;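 active = mean inhibition above about 95%, with at least 55% of replicates also reaching it, limit read from the data; inconclusive = meets just one of the two conditions; inactive = meets neither condition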
NIH3T3 tox: kills mouse NIH/3T3 fibroblasts. shares compounds with T cruzi growth-1. NIH/3T3 viability, CellTiter-Glo ATP luminescence, 90 h. cytotoxicity (signal decrease), % at 8.35 µM. 5,600 tested, 14% active;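 active = mean signal decrease across replicates above about 35% based on untreated-well scatter, with enough replicates individually passing, limit read from the data; inconclusive = no rule stated though some were filed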
NIH3T3 tox 2: NIH/3T3 (mouse) viability loss; 5,600 tested, 56% active; shares compounds with T cruzi growth-1; inhibition, % at 24.9 µM; NIH/3T3 viability, CellTiter-Glo ATP luminescence, 90 h;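 active = mean loss of cell viability signal at or above a set limit, and enough replicates individually reaching it; inconclusive = meets only the mean limit or only the replicate share; inactive = meets neither condition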
Of the large screens only hits and unclear results are named; the others gave an inactive call (follow-up assays come after a bar, where shown).

C[C@@H]1CN([C@H](C)CO)C(=O)c2cc(C3=CCCC3)cnc2O[C@H]1CN(C)C(=O)Nc1ccc(F)cc1	none
COc1ccc(NC(=O)N(C)C[C@H]2OCCCC[C@H](C)Oc3ccc(NS(=O)(=O)c4cn(C)cn4)cc3C(=O)N([C@@H](C)CO)C[C@@H]2C)cc1	none
O=C(Cc1ccccc1)N[C@H]1CC[C@H](CC(=O)N2CCCCC2)O[C@@H]1CO	none
C[C@H](CO)N1C[C@H](C)[C@H](CN(C)S(=O)(=O)c2cccs2)Oc2ncc(-c3cccc(F)c3)cc2C1=O	none
C[C@H](NC(=O)C[C@H]1CC[C@H](NC(=O)Nc2ccc3c(c2)OCO3)[C@H](CO)O1)c1ccccc1	none (no result: C diff HTS)
COc1ccc(NC(=O)N2CCCCN3[C@H](CO)[C@@H](c4ccc(C5=CCCCC5)cc4)[C@H]3C2)cc1	T cruzi growth-1 117 | T cruzi growth-2 105 | T cruzi growth-3 inactive | NIH3T3 tox inactive | NIH3T3 tox 2 105
COc1cccc(-c2ccc3c(c2)[C@H]2[C@H](CCN2C(=O)Cc2ccncc2)[C@H](CO)N3)c1	T cruzi growth-1 104 (no result: C diff HTS) | T cruzi growth-2 inactive | T cruzi growth-3 inactive | NIH3T3 tox inactive | NIH3T3 tox 2 inactive
C[C@@H]1CN([C@H](C)CO)S(=O)(=O)c2ccc(-c3ccccc3)cc2O[C@H]1CN(C)Cc1ccncc1	none (no result: C diff HTS)
C[C@H]1CN([C@@H](C)CO)S(=O)(=O)c2ccc(C3=CCCCC3)cc2O[C@H]1CN(C)S(=O)(=O)c1ccc(F)cc1	Pf Dd2 inh -83, T cruzi growth-1 125 | T cruzi growth-2 109 | T cruzi growth-3 105 | NIH3T3 tox inactive | NIH3T3 tox 2 50
COc1cccc(C#Cc2cnc3c(c2)C(=O)N([C@@H](C)CO)C[C@@H](C)[C@H](CN(C)C(=O)C2CCCCC2)O3)c1	T cruzi growth-1 85.4 | T cruzi growth-2 100.0 | T cruzi growth-3 inactive | NIH3T3 tox inactive | NIH3T3 tox 2 100.5
CC(C)CC#Cc1ccc2c(c1)O[C@@H](CN(C)C(=O)Nc1ccccc1)[C@@H](C)CN([C@H](C)CO)S2(=O)=O	T cruzi growth-1 129.4 | T cruzi growth-2 102.4 | T cruzi growth-3 inactive | NIH3T3 tox inactive | NIH3T3 tox 2 94.8
Cc1noc(C)c1NC(=O)Nc1ccc2c(c1)C(=O)N([C@H](C)CO)C[C@@H](C)[C@@H](CN(C)S(=O)(=O)c1cccs1)O2	none (no result: C diff HTS)
COc1ccc2c3c(n(C)c2c1)[C@@H](CO)NCC31CCN(Cc2ccncc2)CC1	none (no result: T cruzi growth-1)
N#C[C@@H]1[C@@H](c2ccc(C#CC3(O)CCCC3)cc2)[C@@H](CO)N1C(=O)C1CCCCC1	T cruzi growth-1 97 | T cruzi growth-2 110 | T cruzi growth-3 inactive | NIH3T3 tox inactive | NIH3T3 tox 2 inconclusive
COc1ccccc1-c1cn(CC[C@@H]2CC[C@@H](NC(=O)C3CCOCC3)[C@@H](CO)O2)nn1	none (no result: C diff HTS)
CN(C)C(=O)c1ccc(-c2ccccc2[C@H]2[C@@H](CO)N(C(=O)C3CCCC3)[C@H]2C#N)cc1	none (no result: T cruzi growth-1)
O=C(Cc1ccccn1)N[C@H]1CC[C@@H](CCNS(=O)(=O)c2cccc(F)c2)O[C@H]1CO	none (no result: C diff HTS)
N#C[C@@H]1[C@@H](c2ccc(C#CC3CCCC3)cc2)[C@H](CO)N1C(=O)Cc1ccccn1	none (no result: T cruzi growth-1)
C[C@H](CO)N1C[C@H](C)[C@@H](CN(C)Cc2ccc(C(=O)Nc3ccccc3N)cc2)Oc2ccc(NS(C)(=O)=O)cc2CC1=O	none
COc1ccc(S(=O)(=O)Nc2ccc3c(c2)CC(=O)N([C@H](C)CO)C[C@@H](C)[C@H](CN(C)S(C)(=O)=O)O3)cc1	none
CCS(=O)(=O)N1CCCCN2[C@@H](CO)[C@@H](c3ccc(-c4ccc(C#N)cc4)cc3)[C@@H]2C1	T cruzi growth-1 98.8 | T cruzi growth-2 inactive | T cruzi growth-3 inactive | NIH3T3 tox inactive | NIH3T3 tox 2 39.4
CO[C@H]1CN(C)C(=O)c2ccc(NC(=O)Nc3cccc(F)c3)cc2OC[C@@H](C)NC[C@H]1C	none (no result: C diff HTS)
COc1ccc(S(=O)(=O)N2CCCCN3[C@H](C2)[C@H](c2ccc(C4=CCCCC4)cc2)[C@@H]3CO)cc1	T cruzi growth-1 117 | T cruzi growth-2 inconclusive | T cruzi growth-3 inactive | NIH3T3 tox inactive | NIH3T3 tox 2 27
C[C@@H]1CN([C@@H](C)CO)C(=O)c2cc(-c3ccc(C#N)cc3)cnc2O[C@@H]1CN(C)C(=O)Nc1ccc(F)cc1	none
C[C@@H]1CN([C@@H](C)CO)S(=O)(=O)c2ccc(C#CC3CCCC3)cc2O[C@@H]1CN(C)Cc1cccnc1	T cruzi growth-1 102.8 | T cruzi growth-2 101.0 | T cruzi growth-3 inconclusive | NIH3T3 tox 60.0 | NIH3T3 tox 2 106.1
CC(C)NC(=O)Nc1cccc2c1O[C@H](CN(C)Cc1ccc(Oc3ccccc3)cc1)[C@@H](C)CN([C@H](C)CO)C2=O	T cruzi growth-1 103 | T cruzi growth-2 102 | T cruzi growth-3 inactive | NIH3T3 tox inactive | NIH3T3 tox 2 103
O=C(NCC[C@H]1CC[C@H](NC(=O)C2CCC2)[C@@H](CO)O1)c1cnccn1	none (no result: C diff HTS)
C[C@H]1CN([C@@H](C)CO)S(=O)(=O)c2ccc(C#CCN(C)C)cc2O[C@H]1CN(C)Cc1ccccn1	T cruzi growth-1 91.8 | T cruzi growth-2 inconclusive | T cruzi growth-3 inactive | NIH3T3 tox inactive | NIH3T3 tox 2 inconclusive
Cc1noc(C)c1NC(=O)Nc1ccc2c(c1)C(=O)N([C@@H](C)CO)C[C@H](C)[C@@H](CN(C)S(=O)(=O)c1cn(C)cn1)OCCCC[C@@H](C)O2	none
O=C(C[C@@H]1CC[C@@H]2[C@H](COC[C@@H](O)CN2Cc2cccc(C(F)(F)F)c2)O1)NCc1ccc(Cl)cc1	T cruzi growth-1 155 | T cruzi growth-2 inactive | T cruzi growth-3 inactive | NIH3T3 tox inactive | NIH3T3 tox 2 inconclusive
COc1cccc(-c2ccc([C@@H]3[C@H]4CN(C(=O)c5ccc(F)cc5)CCCCN4[C@H]3CO)cc2)c1	none
COc1cccc(-c2cnc3c(c2)C(=O)N([C@H](C)CO)C[C@H](C)[C@H](CN(C)S(=O)(=O)c2ccccc2)O3)c1	none
CC=Cc1ccc2n(c1=O)C[C@H]1[C@H](CO)[C@@H](C(=O)NCC)N(C(=O)C3CCOCC3)[C@@H]21 (mixture of isomers)	none
O=C(C[C@@H]1CC[C@@H](NC(=O)C2CCC2)[C@@H](CO)O1)NCCCN1CCOCC1	none (no result: T cruzi growth-1)
O=C(N[C@H]1CC[C@@H](CCNC(=O)C2CCC2)O[C@H]1CO)c1ccccn1	none (no result: T cruzi growth-1)

Screening results (PubChem)
